Test results published in PubChem BioAssay AID1628 (Sanford-Burnham Center for Chemical Genomics, 2009).
The whole screen tested about 190,000 compounds, of which about 930 (0.49%) were called active. This is one part of the list. Potency and affinity values are given separately. A number with no mark means an inactive call.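 How the source made its calls: active means z-score of insulin promoter reporter brightness in nuclei below -3 at 5 µM, with at least 500 cells counted; inconclusive means wells with under 500 cells, flagged as toxic or sparse; inactive means the rest.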

Assay: decrease of insulin promoter-GFP reporter – imaging, high-content screening, mouse beta cells (AID 1628)
Details: MIN6 insulin promoter GFP reporter, at 5 µM, stronger effect = lower value

Structure (SMILES) | z-score
CCOc1ccc(NC(=O)Cn2c(=O)oc3ccccc32)cc1 | 3.64
CCOC(=O)Cc1csc(SCC(=O)Nc2cccc(C#N)c2)n1 | 1.27
COc1cc(NC(=O)c2ccccc2)c(OC)cc1NC(=O)CN1CCOCC1 | -3.01 (active)
Cc1cccc2c(C(=O)N3CCN(C(=O)c4ccco4)CC3)cc(-c3cccc(Br)c3)nc12 | -4.53 (active)
CN(c1cccc(Cl)c1)S(=O)(=O)c1cccc(C(=O)NC2=NCCS2)c1 | 3.48
Cc1nc(CN(C)C(=O)c2cc(COc3ccc4ncccc4c3)on2)cs1 | -5.59 (active)
CCn1c(NCCc2ccc(OC)c(OC)c2)nc2c1c(=O)n(C)c(=O)n2C | -5.44 (active)
CC(C)N1CC=C2C(C#N)=C(N)C(C#N)(C#N)C(c3ccccc3)C2C1 (stereo unspecified) | 5.63
COc1ccc(/C=C2\C(=O)NC(=S)N2C(=O)c2ccc(F)cc2)cc1 | 4.23
CCOC(=O)N1CCN(C(=O)CSc2ccc3nnc(CCNC(=O)c4ccc(OC)cc4)n3n2)CC1 | 3.73
CC1CCN(S(=O)(=O)c2ccc(NC(=O)N3c4ccccc4Sc4ccccc43)cc2)CC1 | -3.77 (active)
O=C(NC1=NCCS1)C1Cc2ccccc2CN1C(=O)c1ccccc1 (stereo unspecified) | 3.06
CCN(CC)CCCNc1nc2cc(OC)c(OC)cc2c2nc(-c3cccnc3)nn12 | -3.38 (active)
c1ccc(-n2ncc3c(N4CCN(c5ccccn5)CC4)nc(N4CCCCCC4)nc32)cc1 | 4.11
Cn1cc(C(N)=O)c2ccccc21 | 0.12
Cc1cc(Nc2nn(C)c(N)c2C#N)ccc1F | 6.01
COc1ccc(-c2nnn(CC(=O)N(CCO)C(C(=O)NC3CCCC3)c3ccc(F)cc3)n2)cc1 (stereo unspecified) | 3.28
O=C(NC1(C(F)(F)F)NC(=O)N(c2ccc(F)c(Cl)c2)C1=O)c1ccncc1 (stereo unspecified) | 4.5
CCOC(=O)c1cc(C#N)c(SCC(=O)c2cc(C#N)c(SC)nc2C)nc1C | -4.9 (active)
Nc1ccc2c(c1)Cc1cc([N+](=O)[O-])ccc1-2 | 7.76
COc1ccc(CCn2c(C3CCCCC3)nc3c(c(=O)c4ccccc4n3C)c2=O)cc1 | -3.39 (active)
COc1cc(N2CCCC2)c(OC)cc1/C=c1/sc2nc3ccccc3n2c1=O | 16.8
COc1ccc(OC)c(-n2c(=S)[nH]c3c(sc(=S)n3-c3ccccc3)c2=O)c1 | 5.22
O=C(c1ccco1)N(Cc1ccccc1)c1cccc([N+](=O)[O-])c1 | 2.28

Structure (SMILES) | z-score
CC(C)/C=C1\CC/C(=C\c2ccc(N(C)C)cc2)C1=O | 3.08
Cc1cc(SCCOc2ccccc2)nc(N)n1 | 3.13
O=C(Cn1cnc2c(cnn2-c2ccc(F)cc2)c1=O)N1CCCc2ccccc21 | 1.13
Cc1ccc(C(=O)NN2C(=O)/C(=C/c3cn(C)c4ccccc34)SC2=S)cc1 | 4.98
Cc1cn(S(=O)(=O)c2ccc(Br)c3ccccc23)cn1 | -4.36 (active)
CCOC(=O)CN1CC23C=CC(O2)C(C(=O)Nc2cc(OC)ccc2OC)C3C1=O (stereo unspecified) | 4.17
CCCCN(C)CC(O)Cn1cc(/C=C/C(=O)c2cccs2)c2ccccc21 (stereo unspecified) | 4.79
CC(C)(C)NC(=O)NC(=O)CN1CCCc2ccccc21 | 2.02
O=[N+]([O-])c1ccc(N/N=C/c2cn(Cc3ccc(F)cc3)c3ccccc23)nc1 | 4.69
O=C(OCC(=O)N1CCN(c2ccccc2)CC1)c1cccc(Cl)c1 | 1.29
CCCCCCc1cc2cc(-c3nnc(-c4cc(OC)c(OC)c(OC)c4)o3)c(=O)oc2cc1O | 9.96
O=C(CN(C1CCCCC1)S(=O)(=O)c1ccccc1)NCc1ccco1 | 0.65
O=C(CN1CCN(Cc2ccc3c(c2)OCO3)CC1)N1CCc2[nH]c3ccccc3c2C1 | -4.04 (active)
O=[N+]([O-])c1ccc(C2=NN(c3ccccc3)C(c3ccco3)C2)cc1 (stereo unspecified) | 16.5
CCCc1nc2ccc(NC(C)=O)cc2c(=O)n1Cc1ccc(Cl)cc1 | 3.64
N=c1c2c(-c3ccccc3)c(-c3ccccc3)oc2ncn1CCCN1CCOCC1 | -3.3 (active)
CCC(C)(C(=O)NC1CCCC1)N(C(=O)CNC(C)=O)c1ccccc1 (stereo unspecified) | 3.46
CCc1ccccc1NC(=S)N(CCN(C)C)C(C)c1ccccn1 (stereo unspecified) | -5.14 (active)
Cc1cc(N2CCOCC2)nc2ccc(NC(=S)N3CCCCC3C)cc12 (stereo unspecified) | 1.7
C=C(C)c1cccc(C(C)(C)NC(=O)NCC2COCCO2)c1 (stereo unspecified) | 0.86
CN(C)CCCN(C(=O)COc1ccc(Cl)cc1)c1nc2ccc(F)cc2s1 | 1.61
CCOc1cc(/C=C/C(=O)Nc2ccc(C(=O)NCCN(CC)CC)cc2)ccc1OCC(C)C | -4.98 (active)
c1ccc(CNc2cnccn2)cc1 | 1.28
CC(C)N=c1scc(-c2ccco2)n1/N=C/c1ccc(O)c(O)c1 | -5.1 (active)

Structure (SMILES) | z-score
N#Cc1ccc(CSc2nnc(NC(=O)c3ccc4ncsc4c3)s2)cc1 | 4.4
NC(=S)n1[nH]c(-c2ccc([N+](=O)[O-])cc2)c(N=Nc2cccc(Cl)c2)c1=O | -3.23 (active)
COc1ccc2c(n1)Sc1nc3ccccc3nc1N2 | 9.57
CCOC(=O)c1ccc(NC(=O)C2CC2)cc1 | -4.4 (active)
COc1ccc(CNC(=O)CN2CCC(C(=O)c3ccc(OC)cc3)CC2)cc1 | 1.22
COc1cc(OC)cc(-c2cc3nc4c(c(N5CCN(c6ncccn6)CC5)n3n2)CCCC4)c1 | -3.61 (active)
COc1ccc(C(=O)/C=C/c2ccccc2)c(O)c1 | -0.73
COc1ccc(C2=NC(=O)/C(=C\c3cc(OC)c(OC)c(OC)c3)O2)cc1 | 3.04
COc1ccc2nc(SCC(=O)Nc3c(C)cccc3C)[nH]c2c1 | 3.26
CCOCCCNc1nc2c(C)cccn2c(=O)c1/C=C1\SC(=S)N(CC(C)C)C1=O | 4.38
Cc1nc2c(ccc3nc(NC(=O)C4CC4)sc32)s1 | 2
COC(=O)c1nc2ccccn2c1F | 2.02
c1ccc2c(c1)[nH]c1c(NCC3CCCO3)ncnc12 (stereo unspecified) | -3.45 (active)
COc1cccc(/C=N/NC(=O)CCn2cnc3ccccc32)c1 | 3.74
COc1cc(C(c2sc3nc(C)nn3c2O)N2CC(C)CC(C)C2)cc(OC)c1OC (stereo unspecified) | 0.98
CC1(C)CC(N2CCCC2)=CC(=[N+]2CCCCCC2)C1 | -4.54 (active)
C1=C(c2ccccc2)Nc2nnnn2C1 | 3.1
COc1cccc(NC(=O)Cn2c(-c3cncs3)nc3ccccc32)c1 | 5.27
C/C(=N\NC(=O)C1CCCN(S(=O)(=O)c2ccccc2)C1)c1ccccn1 (stereo unspecified) | -3.38 (active)
Cc1ccc(/C(N)=N/OC(=O)c2ccc(F)cc2)cc1 | -4.16 (active)
Cc1ccc(-n2c(Cc3cccs3)nnc2SCC(=O)OC(C)C)cc1 | 3.05
COc1ccc(C)cc1NC(=O)c1nnn(Cc2cccc(C(F)(F)F)c2)c1N | 3.48
Cc1cc(C)c(C(=O)O)c(CC(C)(C)C(=O)O)c1 | 3.14
CN(C)c1ccc(/C=C(/C#N)C(=O)NCc2ccccc2)o1 | 16.1

Structure (SMILES) | z-score
CN1C(=S)N(c2cccnc2)C(=O)/C1=C\c1ccc(N(C)C)cc1 | 5.58
CNC(=O)c1ccc(-c2sc3nc(N4CCOCC4)c4c(c3c2N)CC(C)(C)OC4)o1 | 3.23
CC1CCC(C(C)C)C(OC(=O)C[n+]2cc(-c3ccc(Cl)cc3)n3c2CCCCC3)C1 (stereo unspecified) | -4.3 (active)
Cc1ccc2c(c1)cc(CN(Cc1ccc3c(c1)OCO3)S(=O)(=O)c1ccccc1)c1nnnn12 | -3.75 (active)
COc1nc(OC)nc(N2CCC(C(=O)NCc3cccs3)CC2)n1 | 3.48
Cn1c(N)cc(=O)n(Cc2ccccc2)c1=O | -5.18 (active)
O=C(COc1ccccc1)NCCn1ccc2ccccc21 | 1.18
CC(OC(=O)c1ccc2ncsc2c1)C(=O)Nc1ncc(Cl)cc1Cl (stereo unspecified) | -5.12 (active)
O=C(Nc1nc(-c2cccs2)cs1)c1ccc(Cl)s1 | -3.6 (active)
Cc1cc(C(=O)COc2ccc(-c3nnco3)cc2)c(C)n1Cc1ccccc1 | -4.66 (active)
Cc1cc(N/N=C/c2ccc([N+](=O)[O-])o2)nc2ccccc12 | 8.56
COC(=O)c1c(NC(=O)CN2CCN(Cc3ccc4c(c3)OCO4)CC2)sc(C)c1C | -5.05 (active)
CCCCNC(=S)NC(=O)c1ccc(Cl)cc1Cl | 3.14
COc1cccc(OC)c1OCCN(C)C | 3.98
CCN1CCN(C(=O)C2(NC(=O)Nc3cccc(F)c3)CCCCC2)CC1 | -4.67 (active)
O=C1C2C3C=CC(C3)C2C(=O)N1CCc1ccccc1 (stereo unspecified) | 3.33
C(=N\Nc1nc(-c2ccccn2)nc2ccccc12)/c1ccccc1 | -3.55 (active)
Cc1onc(-c2c(Cl)cccc2Cl)c1C(=O)NCc1ccco1 | -0.41
CCCOc1cc(N(CC)CC)ccc1/C=C(/C#N)c1nc2ccc(C)cc2[nH]1 | 15.5
CCN1/C(=C/C=C/c2oc3ccc4ccccc4c3[n+]2CC)Oc2ccc3ccccc3c21 | 17
CCn1ncc(Br)c1C(=O)Nc1sc2c(c1C(N)=O)CCC2 | 3.46
Cc1ccc2nc(C)c(C(=O)O)cc2c1 | 3.57
CCOC(=O)C1=C(C)OC(N)=C(C#N)C1c1cc(SCC)oc1C (stereo unspecified) | 0.96
CCN(CC)c1ccc2cc(-c3nnc(-c4ccncc4)o3)c(=O)oc2c1 | 4.43
